# Reference: article PMC5540273 (PLoS ONE, 2017)
# What was measured:
# Conditions in all cases: concentration: 1 μM,replicates: in singlicate; n = 1
# ADCK4 = test system: ADCK4
# AKT1 = test system: AKT1
# AKT2 = test system: AKT2
# AKT3 = test system: AKT3
# ALK = test system: ALK
# AMPK-alpha1 = test system: T1, AMPK-alpha1
# T1 construct: gene PRKAA1
# AMPK-alpha2 = test system: T2, AMPK-alpha2
# T2 construct: gene PRKAA2
# ANKK1 = test system: ANKK1
# ARK5 = test system: T3, ARK5
# T3 construct: gene NUAK1
# ASK1 = test system: T4, ASK1
# T4 construct: gene MAP3K5
# 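Also: KINOMEscan kinase panel screen.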
Structure (SMILES),%Inh (ADCK4),%Inh (AKT1),%Inh (AKT2),%Inh (AKT3),%Inh (ALK),%Inh (AMPK-alpha1),%Inh (AMPK-alpha2),%Inh (ANKK1),%Inh (ARK5),%Inh (ASK1)
COc1cccc(OC)c1C(=O)Nc1cccc(-c2nn3ccccc3c2-c2ccnc(Nc3cccc(F)c3)n2)c1 [GSK361065],0%,4%,0%,0%,0%,25%,4%,93.2%,0%,22%
CN1CCN(CCCNc2nccc(-c3c(-c4ccc(F)cc4)nn4cc(C(N)=O)ccc34)n2)CC1 [GW622475],100%,0%,12%,0%,26%,18%,11%,29%,19%,0%
CNC(=O)c1ccccc1Nc1nc(Nc2cccc(CS(C)(=O)=O)c2)ncc1C.O=CO [GSK1520489],33%,0%,0%,0%,95.1%,96.4%,97.9%,39%,99.1%,0%
Cc1cccc(-c2nc(Nc3ccncc3)c3sccc3n2)n1 [GW869641],8%,5%,0%,3%,33%,20%,27%,12%,0%,25%
CN(c1cccc(CNc2nc(Nc3ccc4c(c3)CC(=O)N4)ncc2C(F)(F)F)c1)S(C)(=O)=O,29%,0%,0%,0%,41%,26%,5%,0%,99.3%,0%
COc1cccc(C2=C(Nc3cccc(Cl)c3)C(=O)NC2=O)c1 [SB-341556],0%,0%,0%,0%,32%,0%,0%,0%,0%,5%
CS(=O)(=O)Nc1ccc(-c2ccnc3[nH]ccc23)cc1 [GSK993273],22%,0%,21%,0%,18%,94.4%,0%,27%,0%,44%
Cc1ccn2nc(-c3ccc(F)cc3)c(-c3ccncc3)c2c1.Cl [GW457859],59%,0%,0%,0%,1%,5%,0%,5%,5%,0%
COc1cc2c(Nc3ccc(NC(=O)c4ccccc4)cc3)ncnc2cc1OCCCN1CCOCC1 [GSK301329],0%,0%,0%,0%,9%,0%,0%,17%,28%,0%
CCNCC(Cc1ccccc1)NC(=O)c1cc(Br)c(-c2ccnc3[nH]ccc23)s1.Cl.Cl (stereo not drawn) [GSK1383280],89%,93.7%,81%,88%,42%,49%,45%,8%,60%,0%
Cl.Nc1n[nH]c2cc(-c3ccccn3)ccc12 [GSK2189892],17%,0%,0%,0%,16%,0%,1%,0%,0%,0%
OCCn1cc(-c2cnc3nnn(Cc4ccc5ncccc5c4)c3n2)cn1,0%,0%,0%,45%,0%,3%,0%,0%,0%,19%
N#Cc1cccc(C(=O)NC2CCN(c3ccnc(Nc4ccc(F)cc4)n3)C2)c1 (stereo not drawn) [GSK1379708],20%,0%,0%,0%,26%,16%,0%,0%,0%,0%
COc1cccc(CNC(=O)NC2CCN(c3ccnc(Nc4cc(OC)c(OC)c(OC)c4)n3)C2)c1 (stereo not drawn) [GSK1379765],92.3%,0%,17%,0%,72%,0%,2%,42%,45%,7%
COC(=O)c1cccc(NC(=O)NC2CCN(c3ccnc(Nc4cc(OC)c(OC)c(OC)c4)n3)C2)c1 (stereo not drawn) [GSK1379767],60%,0%,0%,0%,50%,16%,9%,20%,10%,0%
CCn1c(-c2nonc2N)nc2cncc(CNC3CCNCC3)c21.Cl [SB-747651],11%,72%,51%,66%,63%,6%,0%,22%,9%,9%
CS(=O)c1ccc(-c2coc3ccc(-c4n[nH]c(=O)o4)cc23)cc1 (stereo not drawn),12%,0%,0%,26%,13%,100%,5%,36%,10%,0%

Structure (SMILES),%Inh (ADCK4),%Inh (AKT1),%Inh (AKT2),%Inh (AKT3),%Inh (ALK),%Inh (AMPK-alpha1),%Inh (AMPK-alpha2),%Inh (ANKK1),%Inh (ARK5),%Inh (ASK1)
CC(=O)Nc1ccc(-c2cc3ncnc(SCC(=O)O)c3s2)cc1,0%,0%,28%,16%,7%,2%,0%,22%,0%,0%
CC(C)S(=O)(=O)N1CCN(Cc2ccc3c(c2)nc(NC(=O)c2ccsc2)n3C[C@H](O)c2ccccc2)CC1 [GW635815],27%,0%,16%,0%,68%,0%,2%,19%,60%,17%
CCOC(=O)N1CCC(n2cnc(-c3ccc(F)cc3)c2-c2ccnc(N)n2)CC1 [SB-219952],20%,7%,0%,24%,0%,99.8%,4%,0%,0%,0%
C[C@@H]1CNc2c(sc3ccc4nc(-c5ccncc5)ccc4c23)C(=O)N1,0%,0%,18%,22%,33%,20%,0%,0%,0%,90%
c1ccc(Oc2ccc(Nc3ccnc4ccc(-c5ccccn5)cc34)cc2)cc1 [GW407034],19%,0%,17%,0%,28%,10%,0%,0%,26%,4%
Cc1ccc(CC(=O)N2CCc3cc(-c4cn(C)c5ncnc(N)c45)ccc32)cc1 [GSK2634758],9%,0%,1%,30%,0%,0%,29%,23%,37%,3%
Cn1ccc2ncnc(Oc3ccc(NC(=O)Nc4cc(C(C)(C)C)on4)c(Cl)c3)c21,19%,18%,0%,0%,38%,0%,21%,10%,4%,11%
Cn1ccc2ncnc(Oc3ccc(NC(=O)Nc4cccc(C(F)(F)F)c4)c(Cl)c3)c21,6%,0%,0%,0%,0%,15%,0%,0%,3%,5%
Cn1ccc2ncnc(Oc3ccc(NC(=O)Nc4cccc(C(F)(F)F)c4)c(F)c3)c21,0%,23%,0%,0%,20%,0%,0%,0%,5%,5%
FC(F)(F)c1cc(Br)cc(Nc2nccc(-c3cnn4ncccc34)n2)c1 [GW810578],27%,6%,6%,20%,0%,24%,16%,27%,40%,0%
COc1cc(Nc2nccc(N3CCC(NC(=O)c4cccc(C#N)c4)C3)n2)cc(OC)c1OC (stereo not drawn) [GSK1379751],50%,0%,0%,0%,14%,0%,0%,24%,26%,0%
COc1cc2nccc(Nc3ccc(Oc4ccccc4)cc3)c2cc1OC.Cl [GI261656],40%,0%,0%,0%,4%,0%,0%,0%,7%,0%
C[C@@H](Oc1cc(-n2cnc3ccc(-c4ccncc4)cc32)sc1C(N)=O)c1ccccc1Cl [GSK483724],76%,41%,22%,0%,20%,8%,12%,17%,0%,10%
Cl.Cl.NC[C@H](CC1CCCCC1)NC(=O)c1ccc(-c2ccnc3[nH]ccc23)s1 [GSK1581428],2%,94.1%,93.4%,98.1%,37%,77%,72%,0%,89%,0%
Cn1ccc2ncnc(Oc3ccc(NC(=O)Nc4cncc(C(F)(F)F)c4)c(Cl)c3)c21,0%,6%,13%,0%,0%,0%,0%,0%,0%,0%
Cc1n[nH]c2cc(Nc3ccnc(Nc4cccc(CN5CCOCC5)c4)n3)ccc12 [GW682569],97.1%,0%,0%,0%,16%,0%,0%,17%,0%,0%
